The values below come from PubChem BioAssay (NCI).

Each structure is given as a SMILES string. “And” between values parts separate entries of the source, which are not always exact repeats. Equal entries are not always repeated. This is part of a sample that, as a whole, favours compounds with a hit. Of some 83,000 tested, about 20% had one in any assay.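 Assay: single dose, 48 h. Readout: percent growth (0 = no net growth; negative = cell death). Active: <10.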 A number with no mark means an inactive call. The source made the active and inactive calls.

This test concerns MDA-MB-468 breast. The experiment in a line: NCI-60 one-dose screen, 48 h (100 = growth as untreated, 0 = no growth, -100 = all killed). To be noted: 10 µM unless noted.
For `NS(=O)(=O)c1ccc(N2CC(c3nc4ccccc4[nH]3)CC2=O)cc1` (stereo unspecified), the growth was 113%.

On to `Cn1c2ccccc2c2c3c(c4c5cc(Br)ccc5n(C)c4c21)C(=O)N(O)C3=O`, for which the growth was -0.278% (active).

With `COc1ccc(/C=N/NC(=O)Cn2c(Cc3cccc4ccccc34)nc3ccccc32)cc1`, the growth was 92.4%.

Regarding `COc1ccc(OC)c(/C=C/c2nc(=S)n(-c3ccc(Cl)cc3)[nH]2)c1`, the growth was 38.8%.

In the case of `C[C@H]1OC(=O)/C=C/[C@@H](O)[C@@H](O)CCCCCCCC[C@@H]1O`, the growth is 97.2%.

For the compound `CCN1C(=O)N(CC)C2Nn3c(s/c(=C\c4ccc(OC)cc4)c3=O)=NC21` (stereo unspecified), the growth is 14.1%.

`N=C(N)c1ccc(-c2ccc(-c3ccc(Cl)cc3)s2)nc1`: the growth is -56.4% (active).

In the case of `O=[N+]([O-])c1ccccc1/C=N\NC(=S)N/N=C/c1ccccc1[N+](=O)[O-]`, the growth was 30.7%.

As for `C[C@]12CC[C@@H]3c4ccc(O)cc4C[C@@H](O)[C@H]3[C@@H]1CC[C@@H]2O`, the growth was 98.1%.

Consider `Nc1ccc2ccc(NS(=O)(=O)N3CCCCC3)cc2c1`, for which the growth is 7.79% (active).

With `Cn1cc(-c2nc(-c3cn(C)c4ncccc34)cs2)c2ccccc21`, the growth is -21.1% (active).

For the compound `Cc1ccc(N=CNN=C(N)N)cc1`, the growth is 100%.

For `COC(=O)[C@H]1CCCN1C[C@@H](O)CN1C(=O)/C(=C\c2cc(OC)c(OC)c(OC)c2)c2ccccc21`, the growth was 111%.

As for `N#Cc1nc(-c2ccccc2)oc1N1CCC(C2(C(F)(F)F)N=N2)CC1`, the growth is 112%.

As for `CC(C)[O-].CC(C)[O-].CN(CCN(C)Cc1cc(F)cc(F)c1[O-])Cc1cc(F)cc(F)c1[O-].[Ti+4]`, the growth is -36.8% (active).

Regarding `CN1C2CCC1/C(=C\c1ccc(F)cc1)C(=O)/C2=C/c1ccc(F)cc1`, the growth was 28.8%.

On to `CC(C)OC1OC(OC(C)C)C(OC(C)C)OC1OC(C)C` (stereo unspecified), for which the growth is 101%.

With `O=C1C=CC2(NN=C(c3ccccc3)N2c2cccc(Cl)c2)C(Cl)=C1` (stereo unspecified), the growth was 71.7%.

As to `CCOC(=O)c1ccc2c(c1)nc(-c1ccccc1)n2C1CCCCC1`, the growth is 118%.

For `O=C(CCCSc1nc(-c2ccc(Cl)cc2)cc(-c2ccc(Cl)cc2)n1)NO`, the growth was -49.5% (active).

With `O=C(CN1CCN(c2ccc(Cl)cc2)CC1)N1CCN(c2nnc(-c3ccc(Cl)cc3)c(-c3ccc(Cl)cc3)n2)CC1`, the growth is 87.5%.

Turning to `C[C@@H](c1ccc2c(c1)[nH]c1ccc(Cl)cc12)c1nc2ccccc2[nH]1`, the growth is -3.2% (active).

As for `CCCC(=O)OCC1OC(n2cnc3c(=S)nc[nH]c32)C(OC(=O)CCC)C1OC(=O)CCC` (stereo unspecified), the growth is 70.8%.

As for `O=C(O)c1c2c(nc3ccccc13)Cc1ccccc1-2`, the growth is 128% and 89.3%.

Consider `CC[C@H](CC[C@@H](C)[C@H]1CC[C@H]2[C@@H]3CC(=O)C4=CC(=O)/C(=C/c5ccc([N+](=O)[O-])cc5)C[C@]4(C)[C@H]3CC[C@]12C)C(C)C`, for which the growth was 104%.

Turning to `CCN(CCO)CCNc1ccc(C)c2sc3cc(OC)ccc3c(=O)c12`, the growth is 87.7%.
